A1 inh – inhibitors of the anti-apoptotic protein A1, read as caspase activation; MEF A1-2A-BIM cells, Caspase-Glo 3/7 luminescence, 3 h; percent of clofoctol response, vehicle zero; caspase activation, % (no concentration beside the values); 330,000 compounds, 0.066% hits;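 active = over half of replicate activation scores above 10%, or exactly half above 10 with the replicate mean above 10; inconclusive = replicate mean below 10 yet half the replicates above 10; inactive = over half of replicates below 10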
AHR activator – activates the human aryl hydrocarbon receptor | P35869 | AHR-responsive luciferase reporter cells, luminescence | activation, % at 5 µM | 320,000 compounds, 2.5% hits | AID 2796; in the data active = activation above about 47%;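 note: 0% = vehicle wells and 100% = reference agonist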
ALR inh – human ALR oxidase inhibition via reduced H2O2; AID 485317; purified ALR, DTT oxidation, H2O2 HRP-luminol luminescence; P55789; 290,000 compounds, 3.8% hits; inhibition, % (concentration not given with the values);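 active = mean replicate inhibition above about 79%, with every replicate also reaching it, limit read from the data; inconclusive = only one of the two criteria met; inactive = mean below limit and not every replicate reaching it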
Mot1-301 SUMO – inhibitors of SUMOylation pathway: yeast Mot1-301 growth rescue; S. cerevisiae Mot1-301 growth rescue, ATP luminescence, 38.5C; percent above DMSO median, 100 means doubled; 320,000 compounds, 1% hits; growth rescue, % at 18.8 µM;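 active = every valid replicate shows activation above 250% relative to neutral control wells; inactive = the rest, any valid replicate at or below 250%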;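 note: OY570 slx delta 5 strain wells were the positive control but not used for scaling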
VLA-4 inh – inhibition in a human VLA-4 binding assay | AID 2557 | VLA-4 expressing cells, ligand binding flow cytometry | 330,000 compounds, 0.2% hits | P13612 | inhibition, % (about 7 µM as worked out from the volumes in the protocol); in the data active = inhibition above about 50%
Target sequence (P13612 whole entry, looked up): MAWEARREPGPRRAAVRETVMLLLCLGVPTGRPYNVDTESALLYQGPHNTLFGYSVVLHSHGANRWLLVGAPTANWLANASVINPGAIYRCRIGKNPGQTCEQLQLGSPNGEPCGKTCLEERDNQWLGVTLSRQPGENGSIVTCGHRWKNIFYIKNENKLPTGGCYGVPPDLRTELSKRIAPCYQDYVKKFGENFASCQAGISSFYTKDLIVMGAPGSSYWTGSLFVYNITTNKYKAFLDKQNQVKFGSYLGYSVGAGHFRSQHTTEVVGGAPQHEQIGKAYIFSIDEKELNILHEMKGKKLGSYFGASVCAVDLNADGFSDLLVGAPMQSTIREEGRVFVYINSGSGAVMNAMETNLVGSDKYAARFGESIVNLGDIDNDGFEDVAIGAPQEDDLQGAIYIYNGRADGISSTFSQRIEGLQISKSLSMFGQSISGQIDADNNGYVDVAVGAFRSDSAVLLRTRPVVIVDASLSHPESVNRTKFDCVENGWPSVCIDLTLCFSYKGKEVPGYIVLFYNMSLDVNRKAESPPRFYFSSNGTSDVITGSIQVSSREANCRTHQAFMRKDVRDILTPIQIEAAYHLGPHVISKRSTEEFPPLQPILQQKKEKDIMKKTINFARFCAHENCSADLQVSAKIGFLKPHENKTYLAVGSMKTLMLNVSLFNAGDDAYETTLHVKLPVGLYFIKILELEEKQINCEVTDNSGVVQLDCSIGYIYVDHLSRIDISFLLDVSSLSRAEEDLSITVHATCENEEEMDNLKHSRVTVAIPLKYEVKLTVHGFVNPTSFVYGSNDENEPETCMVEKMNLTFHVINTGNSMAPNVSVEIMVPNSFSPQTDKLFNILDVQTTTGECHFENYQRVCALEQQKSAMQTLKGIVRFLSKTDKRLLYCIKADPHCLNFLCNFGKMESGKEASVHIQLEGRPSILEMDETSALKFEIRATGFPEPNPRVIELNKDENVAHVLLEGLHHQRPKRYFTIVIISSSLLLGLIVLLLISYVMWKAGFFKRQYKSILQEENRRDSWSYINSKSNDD
Efflux pump mplx – antifungal efflux pump inhibition, Nile Red retention. inhibition, % at 10 µM. S. cerevisiae Candida pump triplex. 330,000 compounds, 0.44% hits. AID 485275;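 active = plate passing quality check with inhibition over a set limit, or well fluorescence over plate mean plus 4 SD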;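 note: Nile Red retained in pooled yeast measured as flow cytometry median fluorescence; 0% = buffer negative control and 100% = Enniatin B positive control; higher means more Nile Red kept so more efflux inhibition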
VLA-4 mod pick – human VLA-4 allosteric modulation in cherry picked compounds; 1,300 compounds, 2% hits; shares compounds with VLA-4 inh; U937 cells, HUTS-21 LIBS mAb binding, flow cytometry; LDV ligand present at threefold Kd; inhibition, % at 6.7 µM; AID 2813; in the data active = inhibition above about 40%;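 note: 0% = ligand without compound and 100% = no ligand background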
* = called active by the depositor; ? = inconclusive; · = not tested or not shown. Sampled rows, rich in hits. Any-hit rate of the full collection: about 7.2%.

SMILES	A1 inh	AHR activator	ALR inh	Mot1-301 SUMO	VLA-4 inh	Efflux pump mplx	VLA-4 mod pick
O=C(O)CCN1C(=O)/C(=C\c2ccncc2)SC1=S	4	-1	-6	-10	1	0	·
CC(=O)N(c1cccc(C)c1)C1SC(=O)N(c2ccccc2)C1=O (stereo not given)	-1	-3	34	-12	13	0	·
O=C(O)C1c2ccccc2C(=O)N(Cc2ccc(F)cc2)C1c1ccncc1 (stereo not given)	0	-4	-2	5	-2	0	·
CC1CCN(C(=O)Cn2c(=O)oc3ccccc32)CC1	2	-5	2	2	0	0	·
COC(=O)c1ccccc1NC(=S)NC(=O)COc1ccc(C(C)C)cc1	1	4	·	-9	-3	0	·
CCC1=NN(C(=O)Cc2ccc([N+](=O)[O-])cc2)C(O)(C(C)(C)C)C1 (stereo not given)	0	3	11	-23	58*	0	-6
COc1ccc(S(=O)(=O)/C(C#N)=C/Nc2ccc(NC(C)=O)cc2)cc1	-1	·	3	-14	7	0	·
Cc1ccnc(SC2CC(=O)N(c3ccc(Cl)cc3)C2=O)n1 (stereo not given)	0	·	-1	12	-4	0	·
CCCn1c(N)c(N2CCCCC2)c(=O)n(CC(=O)Nc2ccc(C(C)=O)cc2)c1=O	1	2	50	4	-17	0	·
O=C(OCCOc1cccc(Cl)c1)c1cc(S(=O)(=O)N2CCCCC2)ccc1N1CCOCC1	0	-3	-7	-7	12	0	·
O=C(N/N=C/c1ccc(Br)s1)c1cccs1	-4	16	0	16	17	0	·
CCCCN1CC(=O)N2[C@H]3c4cc(C)ccc4OC[C@@H]3[C@H](C(=O)OCC)[C@]2(C)C1=O	0	0	-4	-4	22	0	·
Nc1nc(Nc2ccccc2)nc2c1ncn2[C@@H]1O[C@H](CO)[C@@H](O)[C@H]1O	1	1	3	-2	56*	0	14
CCOc1ccc2[nH]c(C(=O)N/N=C/c3ccc(OC)cc3)cc2c1	1	·	-10	0	56*	0	34
Cc1nn(CC(=O)Nc2ccc(C(=O)N(C)C)cc2)c(=O)c2ccccc12	0	1	-12	7	51*	0	-1
COCCN1C=C2C(=O)C(C)(OC(=O)c3cccs3)C(=O)C=C2C=C1CCCC(=O)OC (stereo not given)	1	5	-48	0	50*	0	-6
Cc1ccc(C)c(NC(=O)c2cc(S(=O)(=O)N3CCCCC3)ccc2N2CCOCC2)c1	0	-1	·	1	51*	0	4
Cc1cccnc1NC(=O)Nc1ccc(Cl)cc1	-1	74*	-14	-2	4	0	·
CCOC(=O)/C(=C\c1ccc(OC(F)F)cc1)C1=Nn2c(nnc2-c2ccc(Cl)cc2)SC1	?	2	-1	-2	60*	0	51*
Cc1ccc(NS(=O)(=O)c2ccc(NC(=O)C(C)Sc3ccc(Cl)cc3)cc2)c(C)c1 (stereo not given)	0	1	-5	8	14	0	·
COC(=O)c1ccc(CNC(=O)c2ccc(NS(=O)(=O)c3ccc4[nH]c(=O)[nH]c4c3)cc2)cc1	0	-2	-5	-19	17	0	·
COc1ccc(NS(=O)(=O)c2ccc3c(c2)[C@H]2C=CC[C@H]2[C@@H](c2ccc(C(=O)O)cc2)N3)cc1	0	3	-11	-6	-5	0	·
COc1ccc(C(=O)Nc2ccccc2C(=O)NC(Cc2ccc(O)cc2)C(=O)NNC(=O)c2ccncc2)cc1 (stereo not given)	-1	0	10	1	56*	0	1
N#Cc1ccsc1NC(=O)CSc1ncn[nH]1	-1	-7	-3	-12	1	0	·
Cc1ccc(NC(=O)Nc2ccccc2C(N)=O)cc1	-11	5	0	5	-1	0	8
CCOC(=O)c1[nH]c(C)c(C(=O)Nc2ccc3c(c2)OCCO3)c1C	0	8	-7	20	-5	0	·
CCOc1ccc(CNC(=O)CCCC(=O)n2ncc3cc(C)ccc32)cc1	·	3	-12	-8	59*	0	5
Cc1ccc(C(=O)N/N=c2\sc3ccccc3n2C)cc1	0	95*	72	39	49	0	-7
